UBC13 polyUb = human UBC13 polyubiquitination inhibition | UBC13 polyubiquitin chain formation, TR-FRET | inhibition, % at 20 µM | 330,000 compounds, 0.47% hits; in the data active = inhibition above about 45%, passing the limit was not always enough
Target sequence (P61088 whole entry, looked up): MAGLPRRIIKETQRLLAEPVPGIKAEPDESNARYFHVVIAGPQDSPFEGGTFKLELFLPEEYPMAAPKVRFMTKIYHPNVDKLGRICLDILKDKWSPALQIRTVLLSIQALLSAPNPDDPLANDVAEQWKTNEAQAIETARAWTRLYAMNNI
UBC9 SUMO inh = inhibitors of human SUMOylation (UBC9) | P63279 | HTRF SUMOylation assay, SAE1/SAE2 + UBC9, in vitro | inhibition, % at 35 µM | 290,000 compounds, 0.36% hits; in the data active = inhibition above about 50%, passing the limit was not always enough
NR3A LBD binder = modulates the human NR3A ligand-binding domain; NR3A LBD differential scanning fluorimetry, Tm shift; 0% = protein alone, 100% = glycine-bound protein; Tm shift relative to glycine control, % at 25 µM; 340,000 compounds, 2.5% hits; AID 1259313;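 active = melting temperature shift of at least 10% of the positive control shift, at one fixed dose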
HGIII-sPLA2 inh = Inhibits HGIII-sPLA2 liposome hydrolysis, primary screen. 370,000 compounds, 0.56% hits. QFRET BODIPY PC-A2 liposome hydrolysis, fluorescence. AID 743126. inhibition, % at 12.2 µM;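 active = inhibition above mean plus 3 SD of compounds lying within the high and low control bounds, cut at about 19% in these data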;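 also: 0% = median of test compound wells and 100% = no enzyme DMSO wells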
Target sequence (Q9NZ20 whole entry, looked up): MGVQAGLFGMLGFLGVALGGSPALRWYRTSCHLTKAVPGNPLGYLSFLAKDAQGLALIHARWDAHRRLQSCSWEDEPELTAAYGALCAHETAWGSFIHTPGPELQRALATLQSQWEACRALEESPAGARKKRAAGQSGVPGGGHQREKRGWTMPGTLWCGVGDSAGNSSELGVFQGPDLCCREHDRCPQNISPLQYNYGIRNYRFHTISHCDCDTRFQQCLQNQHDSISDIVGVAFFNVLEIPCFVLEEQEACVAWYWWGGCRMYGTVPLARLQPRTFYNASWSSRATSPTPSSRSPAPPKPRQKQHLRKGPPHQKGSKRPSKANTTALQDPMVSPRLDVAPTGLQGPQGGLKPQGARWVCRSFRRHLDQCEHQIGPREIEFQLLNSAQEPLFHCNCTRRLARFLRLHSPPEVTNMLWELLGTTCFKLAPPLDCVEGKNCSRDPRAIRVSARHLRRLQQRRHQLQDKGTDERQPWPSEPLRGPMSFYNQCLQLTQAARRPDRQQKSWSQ
sPLA2 confirm = human GIII-sPLA2 inhibition, confirmation; shares compounds with HGIII-sPLA2 inh; recombinant hGIII-sPLA2, BODIPY PC-A2 QFRET fluorescence; inhibition, % at 12.2 µM; 2,000 compounds, 34% hits; AID 743280;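 active = mean inhibition across triplicates above the hit cutoff set in the earlier primary screen, cut at about 19% in these data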;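 also: 0% = enzyme with DMSO and 100% = DMSO wells lacking enzyme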
535nm interf = 535nm fluorescence interference, HGIII-sPLA2 counter-screen; inhibition, % at 12.2 µM; 2,000 compounds, 8.5% hits; BODIPY FL product fluorescence interference, QFRET; shares compounds with HGIII-sPLA2 inh;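 active = average inhibition above the solvent-only control mean plus 3 SD, cut at about 6% in these data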;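 also: 0% = DMSO with substrate plus product and 100% = DMSO with substrate alone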
535nm interf DR = counter-screen for HGIII-sPLA2 inhibitors: 535nm fluorescence interference, dose response. shares compounds with HGIII-sPLA2 inh. BODIPY FL product fluorescence interference, cell-free. IC50, µM. 240 tested, under 10 active. AID 743455;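 active = IC50 at or below 10 µM; inactive = IC50 above 10 µM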
* hit, by the source's call. An excerpt weighted towards active compounds, which were near 3.3% of everything screened.

Screening C=CCNc1nc(-c2ccccn2)nnc1-c1ccccc1 returned UBC13 polyUb -16.0, UBC9 SUMO inh 6.9, NR3A LBD binder 0.0 and HGIII-sPLA2 inh 0.4.
Screening CCOC(=O)Nc1ccc([N+](=O)[O-])cc1OC returned UBC13 polyUb 1.4, NR3A LBD binder 1.0 and HGIII-sPLA2 inh -4.1.
`Cc1ccc(-n2c(Cc3cccs3)nnc2SCC(=O)Nc2ccc(OCc3ccccc3)cc2)cc1` gave HGIII-sPLA2 inh -25.4.
Screening CCC(Nc1ccc(OC)cc1)C(=O)N/N=C/c1ccc([N+](=O)[O-])cc1 (stereo not given) returned UBC13 polyUb -9.4, UBC9 SUMO inh 3.8, NR3A LBD binder -3.5, HGIII-sPLA2 inh 20.2*, sPLA2 confirm 16.4 and 535nm interf -5.1.
CN(C)S(=O)(=O)c1cccc(NC(=S)N/N=C/c2cc(Br)ccc2O)c1 was read as UBC13 polyUb -4.6, UBC9 SUMO inh 48.2, NR3A LBD binder 11.7*, HGIII-sPLA2 inh 38.6*, sPLA2 confirm 28.1* and 535nm interf 10.8*.
Screening CCOc1cc(/C=N/NC(=O)Cc2ccc(C(F)(F)F)cc2[N+](=O)[O-])c(Br)cc1OC returned UBC13 polyUb -8.6, UBC9 SUMO inh 1.8, NR3A LBD binder -1.1 and HGIII-sPLA2 inh 2.6.
For COc1ccccc1/C=N\NC(=O)c1cccc(S(=O)(=O)N(C)C)c1 the results were HGIII-sPLA2 inh 9.2.
For CCOC(=O)C1CCN(C(=O)COC(=O)c2oc3ccccc3c2C)CC1 the results were UBC13 polyUb 2.7, NR3A LBD binder 1.6 and HGIII-sPLA2 inh -1.1.
NC(=S)Nn1c(-c2ccccc2)nc2ccccc2c1=O was read as UBC13 polyUb -9.1, UBC9 SUMO inh 4.7, NR3A LBD binder 9.3, HGIII-sPLA2 inh 19.4*, sPLA2 confirm 5.6 and 535nm interf 0.1.
Screening Cc1ccccc1NC(=O)NNC(=O)c1ccc2ccccc2c1O returned UBC13 polyUb 2.1, UBC9 SUMO inh -11.6, NR3A LBD binder -0.8, HGIII-sPLA2 inh 38.5*, sPLA2 confirm 28.5*, 535nm interf 1.2 and 535nm interf DR >122.
`Cc1cc(C)c(-c2c(O)c3c(n(C)c2=O)CC(C)(C)CC3=O)c(C)c1` gave UBC13 polyUb -7.3, UBC9 SUMO inh 0.2, NR3A LBD binder -4.2, HGIII-sPLA2 inh 21.4*, sPLA2 confirm -4.0 and 535nm interf -1.7.
CC1=NNC(=O)C1CC(=O)N/N=C/C(C)=C/c1ccccc1 (stereo not given) was read as UBC13 polyUb -0.6, UBC9 SUMO inh 18.0, NR3A LBD binder -1.9 and HGIII-sPLA2 inh -0.9.
Screening Cc1ccc(NC(=O)CC2S/C(=N/N=C/c3ccco3)NC2=O)cc1Cl (stereo not given) returned UBC13 polyUb -17.5, UBC9 SUMO inh 33.7, NR3A LBD binder 4.3 and HGIII-sPLA2 inh -10.3.
CN(c1ccccc1)c1cc(=O)[nH]c(=O)[nH]1 was read as UBC13 polyUb -18.3, UBC9 SUMO inh 81.9, NR3A LBD binder -1.5, HGIII-sPLA2 inh 27.5*, sPLA2 confirm -1.1 and 535nm interf -3.4.
CCOC(=O)C(=O)NNc1ccc(C)cc1 was read as UBC13 polyUb 3.0, UBC9 SUMO inh 2.8, NR3A LBD binder 0.5, HGIII-sPLA2 inh 20.5*, sPLA2 confirm 1.9 and 535nm interf 1.0.
Cc1ccc(C2CC(c3ccc(NS(C)(=O)=O)cc3)=NN2C(=O)c2ccco2)cc1 (stereo not given) was read as UBC13 polyUb 5.2, UBC9 SUMO inh 5.0, NR3A LBD binder -12.1 and HGIII-sPLA2 inh -17.5.
`CNC(=S)NN=C(C)c1ccc(OC)cc1O` gave NR3A LBD binder -9.8, HGIII-sPLA2 inh 26.6*, sPLA2 confirm 31.2*, 535nm interf 3.5 and 535nm interf DR >122.
`Cc1cc(C)c2nc(NNC(=O)c3cc(-c4cccs4)nc4ccccc34)sc2c1` gave UBC13 polyUb -82.6, UBC9 SUMO inh 3.6, NR3A LBD binder -3.3, HGIII-sPLA2 inh 36.8*, sPLA2 confirm 33.6*, 535nm interf 0.0 and 535nm interf DR >122.
For Cc1ccc(-c2nnc(Nc3ccc(CC(N)=O)cc3)c3ccccc23)cc1 the results were UBC13 polyUb 6.0, UBC9 SUMO inh 4.9, NR3A LBD binder -14.2, HGIII-sPLA2 inh 20.8*, sPLA2 confirm 17.0 and 535nm interf -17.8.
O=S(=O)(c1cccs1)N1CCC(c2cn3ccccc3n2)CC1 was read as HGIII-sPLA2 inh 1.7.
`CCCC[C@H]1C2CC(OC(=O)Nc3cccc(C#N)c3)C(C2)[C@H]2CCCCN21` (stereo not given in full) gave HGIII-sPLA2 inh -0.6.
For O=[N+]([O-])c1ccc(C2=NN(CCO)C(=Nc3ccc(OC(F)(F)F)cc3)SC2)cc1 the results were UBC13 polyUb 9.1, UBC9 SUMO inh -27.2, NR3A LBD binder -8.9, HGIII-sPLA2 inh 19.6*, sPLA2 confirm -0.8 and 535nm interf -12.4.
For Nc1cccc(Nc2nc(OC(C(F)(F)F)C(F)(F)F)nc(OC(C(F)(F)F)C(F)(F)F)n2)c1 the results were UBC13 polyUb 1.8, UBC9 SUMO inh -4.8, NR3A LBD binder 7.2, HGIII-sPLA2 inh 28.2*, sPLA2 confirm 31.4*, 535nm interf -3.1 and 535nm interf DR >122.
`CC(C)c1nccn1S(=O)(=O)c1cccc([N+](=O)[O-])c1` gave UBC9 SUMO inh 10.9, NR3A LBD binder 6.9, HGIII-sPLA2 inh 19.2*, sPLA2 confirm 6.1 and 535nm interf -1.6.
OCC(CCc1c[nH]c2ccccc12)c1c[nH]c2ccccc12 (stereo not given) was read as HGIII-sPLA2 inh 35.1*, sPLA2 confirm 9.8 and 535nm interf 10.2*.
Screening CN(C)C(=O)C[C@H]1CC[C@H]2[C@H](COc3ccc(NC(=O)C4CC4)cc3C(=O)N2C)O1 returned HGIII-sPLA2 inh 0.5.
For COc1cc(C=NCC2OCCc3ccccc32)cc(OC)c1 (stereo not given) the results were UBC13 polyUb -1.0, UBC9 SUMO inh 13.6, NR3A LBD binder -3.1, HGIII-sPLA2 inh 20.2*, sPLA2 confirm 0.1 and 535nm interf -3.8.
For Cc1ccc(S(=O)(=O)N2C(N)=C(C(=O)NCc3ccc(Br)cc3)C(c3ccc(Cl)cc3)C2C(=O)c2ccccc2)cc1 (stereo not given) the results were HGIII-sPLA2 inh -18.3.
`Cc1nc(NC(=O)/C=C/c2ccccc2)sc1C(=O)NCCO` gave UBC13 polyUb -9.7, UBC9 SUMO inh 16.3, NR3A LBD binder -0.6 and HGIII-sPLA2 inh -3.0.
For CCCOc1ccc(Br)cc1CSC(=N)N the results were UBC13 polyUb 17.2, UBC9 SUMO inh 9.4, NR3A LBD binder -1.4, HGIII-sPLA2 inh 34.7*, sPLA2 confirm 18.0 and 535nm interf -14.6.
For Cc1cc(NC(=O)CSc2nc(N)c(NC(=O)c3ccc(F)c(F)c3)c(=O)[nH]2)no1 the results were UBC13 polyUb 0.9, UBC9 SUMO inh 0.3, NR3A LBD binder 1.6 and HGIII-sPLA2 inh 16.1.
`C[C@@H]1[C@@H](c2ccccc2)c2cc3ccccc3nc2C(=O)C[C@@H]1C(=O)N1CCCC1` gave HGIII-sPLA2 inh -5.7.
Screening O[C@H](COc1ccc(Cl)cc1)CN1CCC(C(O)(c2ccccc2)c2ccccc2)CC1 returned HGIII-sPLA2 inh -23.3.
